Our source for the growth values is PubChem BioAssay (NCI).

About 83,000 compounds went through this panel and 20% of them were active in at least one assay; those are over-represented in the sample as a whole.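 48-hour exposure, single concentration, 96-well plates; percent growth endpoint where 0 means no net growth. Active: below 10.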 Values without a mark were called inactive. Active and inactive are the calls of the source.

The test system of the first experiment is HCC-2998 colon. Nature of the experiment: NCI-60 one-dose screen, 48 h (100 = growth as untreated, 0 = no growth, -100 = all killed). Conditions: 10 µM unless noted.
On to `Cc1ccc(NS(=O)(=O)c2ccc(-c3cnc(C4CC4)o3)cc2)cc1C(F)(F)F`, for which the growth is 84.1%.

Consider `C/C(=N\NC(=O)CSc1nc2ccccc2c(=O)n1CCc1ccc(S(N)(=O)=O)cc1)c1ccccn1`, for which the growth is 39.3%.

With `C=C(CBr)[C@@H]1CC[C@]2(COC(C)=O)CC[C@]3(C)[C@H](CC[C@@H]4[C@@]5(C)CCCNC(C)(C)[C@@H]5CC[C@]43C)[C@@H]12`, the growth was 50.8%.

For the compound `COc1ccc(C(=O)Nc2cccc(C3CCc4c(cc(OC)c(OC)c4OC)O3)c2)cc1` (centres undefined), the growth is 80.1%.

As for `N=C(N)c1ccc(OCCCCCCCCCCOc2ccc(C(=N)N)cc2)cc1`, the growth was -94.9% (active).

For `COc1cc2nc(-c3ccc(Cl)cc3)cc(OCCCN3CCOCC3)c2cc1OC`, the growth is 66.8%.

Turning to `Brc1ccc2[nH]cc(-c3cncn3CCc3ccccc3)c2c1`, the growth is 72.5%.

Another experiment deals with KM12 colon. The experiment is described as above. The conditions noted are these: 10 µM unless noted.
On to `N/C(=N\C(N)=N\c1nc2ccccc2s1)c1cccc(Cl)c1`, for which the growth is 40.8%.

Take `CCOC(=O)[C@@H](C)C[C@H](Cc1ccccc1)NC(=O)c1csc([C@@H](C[C@H](C(C)C)N(C)C(=O)[C@@H](NC(=O)[C@H]2C[C@H](O[Si](C)(C)C(C)(C)C)CCN2C)C(C)C)OC(C)=O)n1`: the growth was 2.03% [9.25 µM] (active).

On to `COC(=O)/C=C1\S/C(=N\NC(=O)c2cc3ccc2/C=C\c2ccc(cc2)/C=C\3)N(c2ccccc2)C1=O`, for which the growth is 8.49% (active).

With `NNC(=O)c1ccc(-n2nc(-c3ccccc3)c3ccccc32)cc1`, the growth is 94.8%.

Regarding `NC(=NCCCOc1ccc(F)cc1)Nc1ccc(I)cc1`, the growth was 87.8%.

Regarding `N#CC1C(C#N)C(C(=O)c2ccc(Br)cc2)N2c3ccccc3C=CC12` (centres undefined), the growth was 22.3%.

`CCN1C(=O)/C(=C/C(=O)OC)S/C1=N\NC(=O)c1cc2ccc1/C=C\c1ccc(cc1)/C=C\2`: the growth was 85%.

In the case of `COc1ccccc1/C=C1\Oc2cc(OCCN3CCCC3)ccc2C1=O`, the growth was 88.8%.

Regarding `Cc1cc2nc3c4ccc(Br)cc4n(CCN(C)C)c3nc2cc1C`, the growth is 23.8%.

`C/C(=N\Nc1cc(C)nc2ccc(Br)cc12)c1ccc([N+](=O)[O-])cc1`: the growth is 75.5%.

As to `COc1cc(C2C3CC4CCCC[C@H]4N3[C@@]3(C(=O)Nc4cc(Cl)ccc43)C2C(=O)c2nc3ccccc3[nH]2)cc(OC)c1OC` (some centres undefined), the growth is 60.6%.

For the compound `O=C1OC(Cc2ccccc2)C1c1ccccc1` (centres undefined), the growth is 101%.

For `CC(Oc1ccc(C(=O)O)cc1C(F)(F)F)c1ccc(Oc2ccccc2)cn1` (centres undefined), the growth was 92.2%.

In the case of `CC(Sc1nc2ccccc2c(=O)n1CCc1ccc(S(N)(=O)=O)cc1)C(=O)Nc1ccc(Cl)cc1` (centres undefined), the growth is 97.5%.

In the case of `CC1=CCC(OC(=O)C(C)(O)CCC(O)(C(=O)OC2(C)C=CC(O)(C(C)C)CC2)C(C)C)(C(C)C)CC1` (centres undefined), the growth is 108%.

On to `ClC1=C(Br)C(Br)(Br)C(=C(Br)Br)C1(Br)Br`, for which the growth is 101%.

On to `C=C1C(=O)O[C@H]2[C@H]1CC/C(CNC(=O)C(C)c1ccc(CC(C)C)cc1)=C\CC[C@@]1(C)O[C@@H]21` (some centres undefined), for which the growth is 57.8%.

`CCCCCN1C=C/C(=C\C(=O)N2CCCc3ccccc32)c2ccccc21`: the growth was 90.4%.

`N#Cc1cc(-c2nc3ccccc3s2)c(=O)n(NS(=O)(=O)c2ccccc2)c1N`: the growth is 103%.

As to `CCCOc1ccc(/C=N/Nc2cc(C)nc3ccc(Cl)cc23)cc1`, the growth was 16.5%.

For the compound `Cc1cccc(NC(=O)Nc2ccc(-n3cnc4cc(-c5ccc(O)cc5)ccc43)cc2)c1`, the growth was 13%.

As to `O=c1c2c(c(=O)n1O)c1c3ccc[nH]c3nc1c1nc3[nH]cccc3c12`, the growth was 97.1%.

Regarding `O=C(CNCCN1CCOCC1)N1c2cccc3cccc(c23)N(C(=O)CNCCN2CCOCC2)C1c1cn(-c2ccccc2)nc1-c1cccc([N+](=O)[O-])c1`, the growth is 98.8%.

In the case of `O=Cc1cc2ccccc2nc1Oc1ccc(C(F)(F)F)cc1`, the growth was 92.4%.

As to `COc1ccc(C(=O)/C=C/c2cc3ccccc3n3nnnc23)cc1`, the growth was 109%.

Consider `CN1CCN(C(=O)[C@]23CCC(C)(C)C[C@H]2C2=CC[C@@H]4[C@@]5(C)C/C(=C/c6cccnc6)C(=O)C(C)(C)[C@@H]5CC[C@@]4(C)[C@]2(C)CC3)CC1`, for which the growth was 55.1%.

With `CCN(CC)c1ccc(/C=N/NC(=O)CSc2nc3ccccc3c(=O)n2CCc2ccc(S(N)(=O)=O)cc2)c(O)c1`, the growth is 19.1%.
